Measurements reported in the supplement of paper PMC4466140.

molecular target: AgAbp1; assay: SPOT peptide array binding signal intensity (averaged, normalized) (arbitrary units (background-subtracted, floor 0; scale differs between SH3 domains)); higher = stronger binding of the SH3 domain to the peptide
Method in brief: (§1)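 Peptides were synthetic 15-mers on cellulose membranes, with every cysteine replaced by serine. They were incubated overnight at 4°C with GST-SH3 domains from four yeast species at 10 μg/ml in TBS-based blocking buffer. Binding signal, the replicate-averaged normalized and background-subtracted spot intensity, is in arbitrary units that differ between domains.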

Row | Binder | SPOT peptide array binding signal intensity
1 | QDKEGIPPDQQRLIF | ≤ 0

molecular target: AgBbc1; assay: as above
Method in brief: as §1

Row | Binder | SPOT peptide array binding signal intensity
2 | QDKEGIPPDQQRLIF | ≤ 0

molecular target: AgBem1-D1; assay: as above
Method in brief: as §1

Row | Binder | SPOT peptide array binding signal intensity
3 | QDKEGIPPDQQRLIF | ≤ 0

molecular target: AgBzz1-D1; assay: as above
Method in brief: as §1

Row | Binder | SPOT peptide array binding signal intensity
4 | QDKEGIPPDQQRLIF | ≤ 0

molecular target: AgBzz1-D2; assay: as above
Method in brief: as §1

Row | Binder | SPOT peptide array binding signal intensity
5 | QDKEGIPPDQQRLIF | ≤ 0

molecular target: AgCyk3; assay: as above
Method in brief: as §1

Row | Binder | SPOT peptide array binding signal intensity
6 | QDKEGIPPDQQRLIF | ≤ 0

molecular target: AgFus1; assay: as above
Method in brief: as §1

Row | Binder | SPOT peptide array binding signal intensity
7 | QDKEGIPPDQQRLIF | ≤ 0

molecular target: AgHof1; assay: as above
Method in brief: as §1

Row | Binder | SPOT peptide array binding signal intensity
8 | QDKEGIPPDQQRLIF | ≤ 0

molecular target: AgHse1; assay: as above
Method in brief: as §1

Row | Binder | SPOT peptide array binding signal intensity
9 | QDKEGIPPDQQRLIF | ≤ 0

molecular target: AgLsb1; assay: as above
Method in brief: as §1

Row | Binder | SPOT peptide array binding signal intensity
10 | QDKEGIPPDQQRLIF | ≤ 0

molecular target: AgLsb4; assay: as above
Method in brief: as §1

Row | Binder | SPOT peptide array binding signal intensity
11 | QDKEGIPPDQQRLIF | ≤ 0

molecular target: AgMyo5; assay: as above
Method in brief: as §1

Row | Binder | SPOT peptide array binding signal intensity
12 | QDKEGIPPDQQRLIF | 0.75

molecular target: AgNbp2; assay: as above
Method in brief: as §1

Row | Binder | SPOT peptide array binding signal intensity
13 | QDKEGIPPDQQRLIF | ≤ 0

molecular target: AgRvs167; assay: as above
Method in brief: as §1

Row | Binder | SPOT peptide array binding signal intensity
14 | QDKEGIPPDQQRLIF | 0.333

molecular target: AgSho1; assay: as above
Method in brief: as §1

Row | Binder | SPOT peptide array binding signal intensity
15 | QDKEGIPPDQQRLIF | ≤ 0

molecular target: AgSla1-D1-D2; assay: as above
Method in brief: as §1

Row | Binder | SPOT peptide array binding signal intensity
16 | QDKEGIPPDQQRLIF | ≤ 0

molecular target: AgSla1-D3; assay: as above
Method in brief: as §1

Row | Binder | SPOT peptide array binding signal intensity
17 | QDKEGIPPDQQRLIF | ≤ 0

molecular target: CaAbp1-D1; assay: as above
Method in brief: as §1

Row | Binder | SPOT peptide array binding signal intensity
18 | QDKEGIPPDQQRLIF | ≤ 0

molecular target: CaAbp1-D2; assay: as above
Method in brief: as §1

Row | Binder | SPOT peptide array binding signal intensity
19 | QDKEGIPPDQQRLIF | ≤ 0

molecular target: CaBbc1; assay: as above
Method in brief: as §1

Row | Binder | SPOT peptide array binding signal intensity
20 | QDKEGIPPDQQRLIF | ≤ 0

molecular target: CaBem1-D1; assay: as above
Method in brief: as §1

Row | Binder | SPOT peptide array binding signal intensity
21 | QDKEGIPPDQQRLIF | ≤ 0

molecular target: CaBzz1-D1; assay: as above
Method in brief: as §1

Row | Binder | SPOT peptide array binding signal intensity
22 | QDKEGIPPDQQRLIF | ≤ 0

molecular target: CaBzz1-D2; assay: as above
Method in brief: as §1

Row | Binder | SPOT peptide array binding signal intensity
23 | QDKEGIPPDQQRLIF | ≤ 0

molecular target: CaCyk3; assay: as above
Method in brief: as §1

Row | Binder | SPOT peptide array binding signal intensity
24 | QDKEGIPPDQQRLIF | ≤ 0

molecular target: CaFus1; assay: as above
Method in brief: as §1

Row | Binder | SPOT peptide array binding signal intensity
25 | QDKEGIPPDQQRLIF | ≤ 0

molecular target: CaHof1; assay: as above
Method in brief: as §1

Row | Binder | SPOT peptide array binding signal intensity
26 | QDKEGIPPDQQRLIF | ≤ 0

molecular target: CaHse1; assay: as above
Method in brief: as §1

Row | Binder | SPOT peptide array binding signal intensity
27 | QDKEGIPPDQQRLIF | ≤ 0

molecular target: CaLsb1; assay: as above
Method in brief: as §1

Row | Binder | SPOT peptide array binding signal intensity
28 | QDKEGIPPDQQRLIF | ≤ 0

molecular target: CaLsb4; assay: as above
Method in brief: as §1

Row | Binder | SPOT peptide array binding signal intensity
29 | QDKEGIPPDQQRLIF | ≤ 0

molecular target: CaMyo5; assay: as above
Method in brief: as §1

Row | Binder | SPOT peptide array binding signal intensity
30 | QDKEGIPPDQQRLIF | 10.8

molecular target: CaNbp2; assay: as above
Method in brief: as §1

Row | Binder | SPOT peptide array binding signal intensity
31 | QDKEGIPPDQQRLIF | ≤ 0

molecular target: CaRvs167; assay: as above
Method in brief: as §1

Row | Binder | SPOT peptide array binding signal intensity
32 | QDKEGIPPDQQRLIF | ≤ 0

molecular target: CaRvs167-3; assay: as above
Method in brief: as §1

Row | Binder | SPOT peptide array binding signal intensity
33 | QDKEGIPPDQQRLIF | 3

molecular target: CaSho1; assay: as above
Method in brief: as §1

Row | Binder | SPOT peptide array binding signal intensity
34 | QDKEGIPPDQQRLIF | ≤ 0

molecular target: CaSla1-D1-D2; assay: as above
Method in brief: as §1

Row | Binder | SPOT peptide array binding signal intensity
35 | QDKEGIPPDQQRLIF | ≤ 0

molecular target: CaSla1-D3; assay: as above
Method in brief: as §1

Row | Binder | SPOT peptide array binding signal intensity
36 | QDKEGIPPDQQRLIF | ≤ 0

molecular target: ScAbp1; assay: as above
Method in brief: as §1

Row | Binder | SPOT peptide array binding signal intensity
37 | QDKEGIPPDQQRLIF | 8

molecular target: ScBbc1; assay: as above
Method in brief: as §1

Row | Binder | SPOT peptide array binding signal intensity
38 | QDKEGIPPDQQRLIF | ≤ 0

molecular target: ScBem1-D1; assay: as above
Method in brief: as §1

Row | Binder | SPOT peptide array binding signal intensity
39 | QDKEGIPPDQQRLIF | ≤ 0

molecular target: ScBzz1-D1; assay: as above
Method in brief: as §1

Row | Binder | SPOT peptide array binding signal intensity
40 | QDKEGIPPDQQRLIF | 18

molecular target: ScBzz1-D2; assay: as above
Method in brief: as §1

Row | Binder | SPOT peptide array binding signal intensity
41 | QDKEGIPPDQQRLIF | 26

molecular target: ScCyk3; assay: as above
Method in brief: as §1

Row | Binder | SPOT peptide array binding signal intensity
42 | QDKEGIPPDQQRLIF | ≤ 0

molecular target: ScFus1; assay: as above
Method in brief: as §1

Row | Binder | SPOT peptide array binding signal intensity
43 | QDKEGIPPDQQRLIF | ≤ 0

molecular target: ScHof1; assay: as above
Method in brief: as §1

Row | Binder | SPOT peptide array binding signal intensity
44 | QDKEGIPPDQQRLIF | ≤ 0

molecular target: ScHse1; assay: as above
Method in brief: as §1

Row | Binder | SPOT peptide array binding signal intensity
45 | QDKEGIPPDQQRLIF | ≤ 0

molecular target: ScLsb1; assay: as above
Method in brief: as §1

Row | Binder | SPOT peptide array binding signal intensity
46 | QDKEGIPPDQQRLIF | ≤ 0

molecular target: ScLsb2; assay: as above
Method in brief: as §1

Row | Binder | SPOT peptide array binding signal intensity
47 | QDKEGIPPDQQRLIF | ≤ 0

molecular target: ScLsb3; assay: as above
Method in brief: as §1

Row | Binder | SPOT peptide array binding signal intensity
48 | QDKEGIPPDQQRLIF | ≤ 0

molecular target: ScLsb4; assay: as above
Method in brief: as §1

Row | Binder | SPOT peptide array binding signal intensity
49 | QDKEGIPPDQQRLIF | ≤ 0

molecular target: ScMyo3; assay: as above
Method in brief: as §1

Row | Binder | SPOT peptide array binding signal intensity
50 | QDKEGIPPDQQRLIF | ≤ 0

molecular target: ScMyo5; assay: as above
Method in brief: as §1

Row | Binder | SPOT peptide array binding signal intensity
51 | QDKEGIPPDQQRLIF | 7

molecular target: ScNbp2; assay: as above
Method in brief: as §1

Row | Binder | SPOT peptide array binding signal intensity
52 | QDKEGIPPDQQRLIF | ≤ 0

molecular target: ScPex13; assay: as above
Method in brief: as §1

Row | Binder | SPOT peptide array binding signal intensity
53 | QDKEGIPPDQQRLIF | ≤ 0

molecular target: ScRvs167; assay: as above
Method in brief: as §1

Row | Binder | SPOT peptide array binding signal intensity
54 | QDKEGIPPDQQRLIF | 1

molecular target: ScSho1; assay: as above
Method in brief: as §1

Row | Binder | SPOT peptide array binding signal intensity
55 | QDKEGIPPDQQRLIF | ≤ 0

molecular target: ScSla1-D1-D2; assay: as above
Method in brief: as §1

Row | Binder | SPOT peptide array binding signal intensity
56 | QDKEGIPPDQQRLIF | ≤ 0

molecular target: ScSla1-D3; assay: as above
Method in brief: as §1

Row | Binder | SPOT peptide array binding signal intensity
57 | QDKEGIPPDQQRLIF | ≤ 0

molecular target: SpAbp1-D1; assay: as above
Method in brief: as §1

Row | Binder | SPOT peptide array binding signal intensity
58 | QDKEGIPPDQQRLIF | ≤ 0

molecular target: SpBbc1; assay: as above
Method in brief: as §1

Row | Binder | SPOT peptide array binding signal intensity
59 | QDKEGIPPDQQRLIF | ≤ 0

molecular target: SpBzz1-D1; assay: as above
Method in brief: as §1

Row | Binder | SPOT peptide array binding signal intensity
60 | QDKEGIPPDQQRLIF | ≤ 0

molecular target: SpBzz1-D2; assay: as above
Method in brief: as §1

Row | Binder | SPOT peptide array binding signal intensity
61 | QDKEGIPPDQQRLIF | ≤ 0

molecular target: SpCyk3; assay: as above
Method in brief: as §1

Row | Binder | SPOT peptide array binding signal intensity
62 | QDKEGIPPDQQRLIF | ≤ 0

molecular target: SpHof1; assay: as above
Method in brief: as §1

Row | Binder | SPOT peptide array binding signal intensity
63 | QDKEGIPPDQQRLIF | ≤ 0

molecular target: SpHof1-2; assay: as above
Method in brief: as §1

Row | Binder | SPOT peptide array binding signal intensity
64 | QDKEGIPPDQQRLIF | 0.5

molecular target: SpHof1-3; assay: as above
Method in brief: as §1

Row | Binder | SPOT peptide array binding signal intensity
65 | QDKEGIPPDQQRLIF | 20

molecular target: SpHse1; assay: as above
Method in brief: as §1

Row | Binder | SPOT peptide array binding signal intensity
66 | QDKEGIPPDQQRLIF | ≤ 0

molecular target: SpLsb1; assay: as above
Method in brief: as §1

Row | Binder | SPOT peptide array binding signal intensity
67 | QDKEGIPPDQQRLIF | ≤ 0

molecular target: SpLsb4; assay: as above
Method in brief: as §1

Row | Binder | SPOT peptide array binding signal intensity
68 | QDKEGIPPDQQRLIF | ≤ 0

molecular target: SpMyo1; assay: as above
Method in brief: as §1

Row | Binder | SPOT peptide array binding signal intensity
69 | QDKEGIPPDQQRLIF | ≤ 0

molecular target: SpNbp2; assay: as above
Method in brief: as §1

Row | Binder | SPOT peptide array binding signal intensity
70 | QDKEGIPPDQQRLIF | ≤ 0

molecular target: SpPex13; assay: as above
Method in brief: as §1

Row | Binder | SPOT peptide array binding signal intensity
71 | QDKEGIPPDQQRLIF | ≤ 0

molecular target: SpRvs167; assay: as above
Method in brief: as §1

Row | Binder | SPOT peptide array binding signal intensity
72 | QDKEGIPPDQQRLIF | ≤ 0

molecular target: SpSla1-D1-D2; assay: as above
Method in brief: as §1

Row | Binder | SPOT peptide array binding signal intensity
73 | QDKEGIPPDQQRLIF | ≤ 0

molecular target: SpSla1-D3; assay: as above
Method in brief: as §1

Row | Binder | SPOT peptide array binding signal intensity
74 | QDKEGIPPDQQRLIF | ≤ 0
